In all, about 650,000 compounds went through this assay and about 5,900 (0.91%) were called active. No stated cut-off is given here; in the data, active means inhibition above about 50%; inactive means the rest. For the sample, actives were picked, then their nearest neighbours and some compounds at random.
molecular target: Microphthalmia-associated transcription factor (Homo sapiens) (UniProt O75030); experiment: MITF inhibitors, primary screen, biochemical, AlphaScreen, human (AID 1259374); conditions: AlphaScreen MITF homodimerization, bead proximity signal; at 2.6 µM; stronger effect = higher value;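 further: 0% = vehicle wells with protein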
Sequence (O75030 whole entry, looked up): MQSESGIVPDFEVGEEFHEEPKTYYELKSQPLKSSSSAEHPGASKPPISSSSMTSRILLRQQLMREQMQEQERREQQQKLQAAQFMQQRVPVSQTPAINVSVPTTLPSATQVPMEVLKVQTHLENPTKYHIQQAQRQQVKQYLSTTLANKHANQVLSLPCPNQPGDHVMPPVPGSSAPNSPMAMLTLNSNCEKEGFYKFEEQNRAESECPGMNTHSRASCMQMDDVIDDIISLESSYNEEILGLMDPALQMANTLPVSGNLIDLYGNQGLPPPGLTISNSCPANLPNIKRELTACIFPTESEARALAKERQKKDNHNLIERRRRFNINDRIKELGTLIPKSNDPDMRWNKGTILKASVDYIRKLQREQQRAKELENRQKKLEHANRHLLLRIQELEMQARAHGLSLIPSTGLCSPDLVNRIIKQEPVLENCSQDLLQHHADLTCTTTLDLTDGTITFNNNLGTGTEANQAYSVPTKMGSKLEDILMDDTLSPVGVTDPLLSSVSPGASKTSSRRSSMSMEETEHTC

SMILES	inhibition
COC(=O)C(C)CN1CCN(Cc2ccc3c(c2)OCO3)CC1 (stereo unspecified)	78.9% (active)
O=C(CNCc1cccnc1)Nc1ccc(C(=O)N2CCCCC2)cc1	93.3% (active)
CCOC(=O)c1sc(NC(=O)c2ccc(S(=O)(=O)N3CCc4ccccc43)cc2)nc1-c1ccccc1	15.2% (inactive)
COc1cccc(C2C(C(=O)OC(C)C)=C(C)NC3=C2C(=O)CC(c2ccc(Cl)cc2)C3)c1OC (stereo unspecified)	-2.22% (inactive)
COc1ccc(C(=O)N2CCN(Cc3ccccc3C(F)(F)F)CC2)cc1OC	83.3% (active)
COCCCNC(=O)Nc1ccc([N+](=O)[O-])cc1	6.26% (inactive)
CCN1CCN(CCOCCOc2ccc([N+](=O)[O-])cc2)CC1	72% (active)
O=C(Nc1sc2c(c1C(=O)Nc1ccccc1)CCCCC2)c1ccncc1	17.1% (inactive)
COc1ccc(C(=O)N2CCN(Cc3cccc(OC)c3OC)CC2)cc1OC	44.2% (inactive)
COc1cc(CN2CCN(C(=O)c3cc(OC)c(OC)c(OC)c3)CC2)cc(OC)c1O	-11% (inactive)
O=S(=O)(c1ccc2ccccc2c1)N1CCN(CC2CC3C=CC2C3)CC1 (stereo unspecified)	-6.53% (inactive)
COc1cccc(C2Nc3ccc(C(=O)O)cc3C3C=CCC32)c1OC (stereo unspecified)	13.7% (inactive)
OCC1CCN(C2CCCN(Cc3cccc(-c4ccco4)c3)C2)CC1 (stereo unspecified)	3.07% (inactive)
COc1ccccc1NC(=O)Cn1cnc2sc(C(=O)Nc3nc4ccc(Br)cc4s3)c(C)c2c1=O	17.9% (inactive)
COc1ccc(CN(C)CC(=O)N2CCc3ccccc32)cc1OC	0.1% (inactive)
COCCN1Cc2cccc(C(=O)Nc3cccc(F)c3)c2C1=O	-5.68% (inactive)
O=C(CC1CCCCC1)NCc1ccc(F)cc1	-4.27% (inactive)
CN(C)S(=O)(=O)c1ccc(C(=O)NCc2nnc(SCC(=O)N3N=C(c4cccs4)CC3c3ccc(F)cc3)n2C)cc1 (stereo unspecified)	-5.15% (inactive)
CCOCc1nnc(NC(=O)C2CC(=O)N(c3ccc(C)cc3)C2)s1 (stereo unspecified)	9.92% (inactive)
CC(C(=O)O)N1C(=O)S/C(=C\c2ccccc2)C1=O (stereo unspecified)	8.38% (inactive)
O=C(CN1CCSCC1)N/N=C/c1ccc(F)cc1	47% (inactive)
CCOc1ccc(-c2cc(N)n(S(=O)(=O)c3ccc(C)cc3)n2)cc1	-6.9% (inactive)
O=C(NN1CCOCC1)c1cccc(F)c1	0.76% (inactive)
CN(C)c1cccc(Nc2nccc(Nc3ccccc3)n2)c1	-2.6% (inactive)
CCCS(=O)(=O)N1CCN(Cc2ccc(OC)c(OCc3ccccc3)c2)CC1	52.7% (active)
COc1ccc2c(c1)CC(C(=O)Nc1ccc(-c3cn[nH]c3)cc1OCCN(C)C)CO2 (stereo unspecified)	3.86% (inactive)

SMILES	inhibition
COc1ccc(C2=NN(c3nc(-c4ccccc4)c4cc(Cl)ccc4n3)C(c3ccc([N+](=O)[O-])cc3)C2)cc1 (stereo unspecified)	-4.92% (inactive)
CN(C)c1cccc(Nc2nccn3c(-c4cccc(Cl)c4)cnc23)c1	-23.8% (inactive)
c1ccc(-c2nnc3sc(-c4ccc5c(c4)OCCO5)nn23)cc1	-0.82% (inactive)
c1cncc(CCNc2ccc3ncc(-c4cc5ccccc5o4)n3n2)c1	54.6% (active)
COc1ccc2c(c1)CC(C(=O)Nc1ccc(-c3cn[nH]c3)cc1OC(C)CN(C)C)CO2 (stereo unspecified)	13.3% (inactive)
CCOC(=O)C1CCCN(Cc2ccc(F)cc2)C1 (stereo unspecified)	12.6% (inactive)
Cc1ccc(C(C)C)c(OCC#CCN2CCNCC2)c1	77.2% (active)
Fc1cccc(Cl)c1CSc1nnc2ncccn12	-8.92% (inactive)
Clc1cccc(CN2CCN(C3CCN(Cc4ccccc4)CC3)CC2)c1	23.2% (inactive)
CCOC(=O)CSc1ccc(C(=O)N2CCN(Cc3ccc(OC)c(OC)c3OC)CC2)cc1[N+](=O)[O-]	-5.49% (inactive)
CC(C)[C@@H](CO)Nc1ccc2ncc(-c3ccccc3F)n2n1	-14.3% (inactive)
c1ccc(CN2CCN(Cc3ccco3)CC2)cc1	12.7% (inactive)
Cc1cc(NC(=O)c2ccco2)ncc1NC(=O)c1cnccn1	6.96% (inactive)
COc1ccc(C(=O)COC(=O)CNS(=O)(=O)/C=C/c2ccc(C)cc2)cc1OC	74.8% (active)
O=C(CSc1ncnc2ccccc12)Nc1nc2ccccc2s1	4.66% (inactive)
CCC(C)NCCOCCOc1c(OC)cccc1OC (stereo unspecified)	17.3% (inactive)
CN(C)/C=C/C=C/C=C1\CCC\C(=C/C=C/C=C/N(C)C)C1=O	98.9% (active)
CCC(C(=O)N1CCN(C(=O)C(CC)c2ccccc2)CC1)c1ccccc1 (stereo unspecified)	6.26% (inactive)
CCCC(C(=O)O)N1C(=O)/C(=C/C=C/c2ccco2)SC1=S (stereo unspecified)	63.6% (active)
COc1cc(CN2CCCC(CO)C2)c([N+](=O)[O-])cc1OC (stereo unspecified)	12.4% (inactive)
OC[C@@H]1CCCN1Cc1nc(-c2ccccn2)no1	7.1% (inactive)
Cc1ccc(NC(=O)Cn2ccsc2=N)cc1F	6.14% (inactive)
CCN(CCN(C)C)Cc1c(Cl)cccc1Cl	56.6% (active)
O=C(CNCCC1=CCCCC1)Nc1ccc(N2CCCC2)cc1	10.5% (inactive)
CCCS(=O)(=O)N1CCc2ccc(NC(=O)/C=C/c3ccco3)cc2C1	14.1% (inactive)
COCCN(C(=O)CN1C(=O)c2ccccc2C1=O)C1(C(=O)Nc2ccccc2)CCCC1	11.4% (inactive)

SMILES	inhibition
COc1ccccc1CN1CCN(S(=O)(=O)c2ccc([N+](=O)[O-])cc2)CC1	39.9% (inactive)
COCCn1nnnc1C(c1ccc2ncccc2c1)N1CCOCC1 (stereo unspecified)	12% (inactive)
CC1(C)CC(=O)C2=C(C1)Nc1ccccc1N(C(=O)Cc1ccccc1)C2c1cccc(F)c1 (stereo unspecified)	0.57% (inactive)
O=C(NCCc1ccc(O)cc1)C1CCN(c2ccc(Nc3ccc4ncccc4c3)nn2)CC1	14.1% (inactive)
COc1cc(CN(CCCN(C)C)CCCN(C)C)cc(OC)c1	45.5% (inactive)
CCOc1ccc(C(NC(=O)c2cc(OC)c(OC)c(OC)c2)c2cc(Cl)c3cccnc3c2O)cc1 (stereo unspecified)	17.1% (inactive)
O=CN1CCN(Cc2ccccc2Cl)CC1	3.26% (inactive)
O=C(NCCOc1ccccc1)c1cc(-c2ccccc2)nc2c(Cl)cccc12	-8.8% (inactive)
Cc1cc(C)cc(N(CC(=O)NC2CCCC2)C(=O)CCC(=O)Nc2cc(C)on2)c1	5.39% (inactive)
C=CCc1cc(C)ccc1OCCCn1ccnc1	64.5% (active)
Cc1cc(OCCCN2CCN(Cc3ccccc3)CC2)ccc1[N+](=O)[O-]	69.8% (active)
c1ccc2c(-c3nc(Nc4ccc(N5CCOCC5)cc4)c4ncn(C5CCCCC5)c4n3)csc2c1	1.65% (inactive)
c1ccc(-c2cc(NCCCn3ccnc3)nc(-c3ccccn3)n2)nc1	115% (active)
O=C(CSc1cccc[n+]1[O-])Nc1nc2ccccc2s1	14.6% (inactive)
Cc1ccc(OCCOCCN2CCN(C)CC2)c(Br)c1	42.5% (inactive)
COc1ccccc1NC(=O)c1ccc(N2CC3CC(C2)c2cccc(=O)n2C3)c(NC(=O)c2cccnc2)c1 (stereo unspecified)	-6.03% (inactive)
Cc1ccccc1N1C(=O)NC(=O)/C(=C\c2ccoc2)C1=O	52.5% (active)
CC(NC(=O)CN(C)S(=O)(=O)c1cccs1)c1ccccc1 (stereo unspecified)	-11.7% (inactive)
O=c1c2sc(=S)n(CCc3ccccc3)c2[nH]c(=S)n1Cc1ccco1	-11.5% (inactive)
Cc1ccc(Cl)c(OCCCCN2CCNCC2)c1	41.9% (inactive)
N#CC1=C(N)Oc2n[nH]c(-c3ccccc3)c2C1c1cc(Cl)cc(Cl)c1OC(=O)N1CCOCC1 (stereo unspecified)	1.7% (inactive)
COc1cc(Br)cc(/C=N\NC(=O)c2ccc(C)nc2)c1O	60.8% (active)
CCN1CCN(S(=O)(=O)c2ccc(Br)c(OC)c2)CC1	-5.44% (inactive)
CCc1ccc(NS(=O)(=O)c2ccc3c(c2)CCN3C(=O)C2CC2)cc1	2.16% (inactive)
c1ccc(CCc2nnc3n2CCN(Cc2cccnc2)CC3)cc1	4.85% (inactive)
COc1cc(C(=O)/C(=C/c2ccccc2F)c2nc3ccccc3o2)cc(OC)c1OC	5.52% (inactive)

SMILES	inhibition
COc1ccc(-c2cnnc(NCc3ccc(Cl)cc3)n2)cc1	-5.57% (inactive)
COc1cccc(/C=N/NC(=O)COc2cccc(Cl)c2)c1	1.05% (inactive)
COCCNC(=O)Nc1ccc2nc(-c3ccco3)c(-c3ccco3)nc2c1	87.1% (active)
C=CCOc1ccc(C2Nc3ccccc3-c3nnc(SC)nc3O2)cc1 (stereo unspecified)	3.95% (inactive)
Cc1ccc(C)c(NC(=O)CN(Cc2ccccc2)S(=O)(=O)c2ccc(Br)cc2)c1	-9.84% (inactive)
c1ccc(Oc2cccc(OCCCCn3cncn3)c2)cc1	73.8% (active)
COc1ccc(Cc2nnc(N/N=C/c3ccccc3O)[nH]c2=O)cc1OC	112% (active)
O=C1N[C@H](Cc2ccc(O)cc2)C(=O)N2CCN(C(=O)c3ccccc3Cl)C[C@H]12	-6.27% (inactive)
CC(=O)N1CCN(CC(=O)Nc2ccc(C)c(F)c2)CC1	52.6% (active)
COc1ccc(OC)c(CN2CCc3nnc(C4CCCO4)n3CC2)c1 (stereo unspecified)	0.68% (inactive)
CC(Oc1ccc(Br)cc1)C(=O)N/N=C/c1ccccc1O (stereo unspecified)	-6.74% (inactive)
O=C(CCc1nnc(-c2ccccc2)o1)NC1(c2ccccc2)CC1	-2.49% (inactive)
COc1cccc(NC(=O)C2CCN(S(=O)(=O)c3ccc4c(c3)oc(=O)n4C)CC2)c1	-1.03% (inactive)
CCN(CCCNC(=O)Cn1c(=O)[nH]c2ccccc2c1=O)c1cccc(C)c1	-6.52% (inactive)
Clc1cccc(N2CCN(Cc3cccnc3)CC2)c1	49.8% (inactive)
CC1=C(C(=O)OCC(C)C)C(c2cccc(OCc3ccccc3)c2)C2=C(CCCC2=O)N1 (stereo unspecified)	0.37% (inactive)
COc1ccc(CN2CCN(Cc3ccccc3C(F)(F)F)CC2)cc1OC	75.6% (active)
O=C(Cc1ccc(F)cc1)Nc1cnn(-c2cccc(C(=O)Nc3ccc(N4CCOCC4)cc3)c2)c1	-19.1% (inactive)
CCN(C(=O)Cc1nc(N)n[nH]1)C1(C(=O)Nc2ccccc2)CCCCC1	68.5% (active)
Cc1nnc2n1NC(c1ccc(F)cc1)C(C(=O)Nc1ccccc1C(F)(F)F)S2 (stereo unspecified)	-7.82% (inactive)
Cc1ccc(-c2nc(C#N)c(NCCCn3ccnc3)o2)cc1	-5.46% (inactive)
CCCCN1C(=O)c2cccc3c(C(C)=O)ccc(c23)C1=O	7.62% (inactive)
Cc1ccccc1-n1nc2c(c1NC(=O)C(C)Oc1ccccc1)CSC2 (stereo unspecified)	10.4% (inactive)
